The structures appear in SMILES notation. Where “and” joins values, the source holds several entries; their conditions need not be identical. Identical values can stand only once. Unmarked numbers belong to inactive results. Records with an inconclusive call do not appear. Calls of active or inactive are those of the source. Unless noted, calls follow the shape of the dose curve; as a rule, active = well fitted curve in the direction sought with a large enough effect in the repeat runs; inconclusive = weak or mixed curves; inactive = no such curve, though single readings can be large; an effect the other way counts as inactive or inconclusive.

The nature of test [1]: qHTS assay to identify small molecule antagonists of the estrogen related receptor (ERR) signaling pathway from Tox21 library - cell viability counter screen (AID 1224834). Also: nearly all actives have a fitted effect of over 30% in size. The procedure, abridged:
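Multiplexed viability counter screen in ERR cells: 17.5 h compound exposure at 37 C, CellTiter-Fluor added, 30 min at 37 C/5% CO2, fluorescence read.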
Background: qHTS replaces the single test concentration by a dilution series.

Test [2] has as its target Luciferin 4-monooxygenase (Photinus pyralis) (UniProt P08659). Nature of the test: qHTS assay to identify small molecule inhibitors of firefly luciferase (AID 1224835). Also: nearly all actives have a fitted effect of over 25% in size. Also: potency is read from the fitted curve at half-maximal effect. The procedure, abridged: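 Biochemical qHTS: compounds run as interplate titrations against purified firefly enzyme, with D-luciferin and ATP each at its KM concentration. Light output recorded by CCD imaging.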

A short description of test [3]: qHTS assay to identify small molecule agonists of the constitutive androstane receptor (CAR) signaling pathway - cell viability counter screen (AID 1224836). Also: nearly all actives have a fitted effect of over 45% in size. The procedure, abridged:
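Cells were seeded and incubated 4 hrs. Compounds were added across 15 concentrations together with PK11195 at 0.75 uM final. Plates were incubated 23 hrs at 37 C. CellTiter-Fluor was added and fluorescence measured.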

A short description of test [4]: qHTS assay to identify small molecule antagonists of the constitutive androstane receptor (CAR) signaling pathway - cell viability counter screen (AID 1224837). Also: nearly all actives have a fitted effect of over 45% in size. The procedure, abridged: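 Read-out: CellTiter-Fluor fluorescence after 23 hr at 37 C/5% CO2. Cells: HepG2 double-stable for hCAR and CYP2B6-2.2kb. Compounds tested at 15 concentrations in the presence of CITCO, final concentration 50 nM.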

For test [5], the target named is Nuclear receptor subfamily 1 group I member 3 (Homo sapiens) (UniProt Q14994). Nature of the test: qHTS assay to identify small molecule antagonists of the constitutive androstane receptor (CAR) signaling pathway (AID 1224838).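 Also: HepG2 cells stably expressing hCAR with CYP2B6 luciferase reporter stimulated by CITCO; nearly all actives have a fitted effect of over 40% in size.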 The gist of the method: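 Read-out: ONE-Glo luciferase luminescence after 30 min at room temperature. HepG2-CYP2B6-hCAR double-stable cells, compounds in 15-point titration plus 50 nM CITCO final, 24 h at 37 C/5% CO2.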
Chain of Nuclear receptor subfamily 1 group I member 3 (Homo sapiens) (Q14994 whole entry, looked up): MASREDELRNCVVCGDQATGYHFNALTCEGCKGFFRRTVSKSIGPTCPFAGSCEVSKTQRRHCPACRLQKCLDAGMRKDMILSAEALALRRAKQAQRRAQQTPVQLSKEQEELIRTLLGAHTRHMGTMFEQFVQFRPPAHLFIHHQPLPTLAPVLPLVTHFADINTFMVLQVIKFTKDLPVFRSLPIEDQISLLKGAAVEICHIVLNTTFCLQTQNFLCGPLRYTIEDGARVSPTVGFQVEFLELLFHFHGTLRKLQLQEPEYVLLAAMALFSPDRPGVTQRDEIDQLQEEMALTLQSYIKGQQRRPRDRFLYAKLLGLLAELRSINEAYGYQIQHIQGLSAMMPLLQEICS

The target is the same in test [6]. Nature of the test: qHTS assay to identify small molecule agonists of the constitutive androstane receptor (CAR) signaling pathway (AID 1224839).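 Also: HepG2 cells stably carrying human CAR and a CYP2B6 luciferase reporter; nearly all actives have a fitted effect of over 15% in size.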 The gist of the method: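 Cells were plated and incubated 4 hrs, then dosed with compounds at 15 concentrations. PK11195 was added to 0.75 uM final. After 24 hrs at 37 C, luciferase luminescence was measured.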
Test [7] can be described thus: qHTS assay to identify small molecule antagonists of the estrogen related receptor signaling pathway with the pleiotropic PPARgamma coactivator (PGC) from Tox21 10K library - cell viability counter screen (AID 1224840; active = well fitted cell-killing curve with a large enough effect in the repeat runs, not every such curve was filed as active; also: nearly all actives have a fitted effect of over 40% in size). The gist of the method: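 Fluorescence read-out of CellTiter-Fluor viability reagent, added after cells had been exposed to compound in DMSO for 17.5 h at 37 C; 30 min development at 37 C/5% CO2. Cells: PGC/ERR line, 2,000/well.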

Test [8] in a line: qHTS assay to identify small molecule antagonists of the estrogen related receptor signaling pathway with the pleiotropic PPARgamma coactivator (PGC) from Tox21 10K library (AID 1224841; call rule not given here; also: actives are mostly falling curves and most rising ones were filed inactive; nearly all actives have a fitted effect of over 50% in size). The gist of the method:
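Luminescence read-out (One-Glo luciferase reagent, 30 min at room temperature) from PGC/ERR cells exposed to DMSO-dissolved test compounds for 18 h at 37 C; cells, 2,000 per well, had been preincubated 6 h before compound transfer.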

The nature of test [9]: qHTS assay to identify small molecule agonists of the estrogen related receptor signaling pathway with the pleiotropic PPARgamma coactivator (PGC) from Tox21 10K library (AID 1224842). Also: nearly all actives have a fitted effect of over 15% in size. The gist of the method: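 PGC/ERR reporter cell line, 2,000 cells per well, incubated 6 h at 37 C before 23 nL compound in DMSO was added. After 18 h at 37 C, One-Glo luminescence read following 30 min at room temperature.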

The target in test [10] is Thyrotropin receptor (Homo sapiens) (UniProt P16473). Nature of the test: qHTS assay to identify small molecule agonists of the thyroid stimulating hormone receptor (TSHR) signaling pathway (AID 1224843; calls by dose curve; also: nearly all actives have a fitted effect of over 45% in size). The gist of the method: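 HEK293/TSHR, 800 cells/well; cpd 30 min RT; add cAMP-d2 + anti-cAMP-cryptate, 1 h RT; fluorescence read on plate reader. 15-pt titration, n=3.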
Chain of Thyrotropin receptor (Homo sapiens) (P16473 whole entry, looked up): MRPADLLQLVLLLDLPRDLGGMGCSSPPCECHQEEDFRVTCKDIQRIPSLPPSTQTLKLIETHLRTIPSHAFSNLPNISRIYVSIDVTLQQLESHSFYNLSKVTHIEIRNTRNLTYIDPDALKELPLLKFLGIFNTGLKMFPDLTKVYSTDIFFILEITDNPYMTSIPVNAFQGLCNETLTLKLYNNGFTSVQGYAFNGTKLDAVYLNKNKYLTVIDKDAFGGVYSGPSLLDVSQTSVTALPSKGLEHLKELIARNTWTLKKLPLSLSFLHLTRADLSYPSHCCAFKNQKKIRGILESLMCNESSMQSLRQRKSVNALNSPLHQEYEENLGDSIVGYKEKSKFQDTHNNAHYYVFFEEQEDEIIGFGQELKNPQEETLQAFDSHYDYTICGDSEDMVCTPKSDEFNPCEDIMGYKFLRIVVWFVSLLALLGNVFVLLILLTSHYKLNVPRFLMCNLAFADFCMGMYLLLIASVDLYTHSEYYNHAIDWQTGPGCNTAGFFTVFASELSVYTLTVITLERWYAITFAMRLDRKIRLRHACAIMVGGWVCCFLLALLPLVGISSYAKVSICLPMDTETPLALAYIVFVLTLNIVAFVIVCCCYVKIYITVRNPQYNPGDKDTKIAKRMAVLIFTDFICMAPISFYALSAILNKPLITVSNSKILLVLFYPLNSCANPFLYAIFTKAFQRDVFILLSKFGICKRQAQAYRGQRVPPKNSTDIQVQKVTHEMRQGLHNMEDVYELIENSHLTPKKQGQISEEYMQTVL

Test [11] is described as follows: qHTS assay to identify small molecule agonists of the hypoxia (HIF-1) signaling pathway - cell viability counter screen (AID 1224844; calls by dose curve; also: nearly all actives have a fitted effect of over 50% in size). The procedure, abridged:
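CellTiter-Glo luminescence read-out, 30 min RT, taken in the same wells as the beta-lactamase HRE reporter assay; HRE-bla ME-180 cells, 0.5% dialyzed FBS, 17 hr compound treatment at 37C, 5% CO2.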

A short description of test [12]: qHTS assay to identify small molecule agonists of H2AX (AID 1224845; active = well fitted activation curve with a large enough effect in the signal ratio in the repeat runs, not every such curve was filed as active; the % refers to the signal ratio). The gist of the method:
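Wild-type CHO-K1 cells, plated overnight, exposed 3hr at 37C to 15 concentrations (0.76% DMSO final). Lysed, then HTRF anti-pH2AX (S139) cryptate and anti-H2AX-d2 antibodies, 24 hr room temperature; 665/620 nm emission read.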

Test [13] is described as follows: qHTS assay to identify small molecule agonists of the hypoxia (HIF-1) signaling pathway (AID 1224846; active = well fitted activation curve with a large enough effect in the signal ratio in the repeat runs, not every such curve was filed as active; the % refers to the signal ratio). The gist of the method:
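Beta-lactamase FRET read-out (CCF4-AM substrate) from ME-180 cells carrying an HRE-driven bla reporter, after 17 hrs compound exposure at 37C/5% CO2. Cells were seeded at 2,000 per well in 0.5% dialyzed FBS medium and preincubated 5 hrs.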

The nature of test [14]: qHTS assay to identify small molecule agonists of H2AX - cell viability counter screen (AID 1224847; calls by dose curve; also: top concentration of the series differs between compounds; nearly all actives have a fitted effect of over 30% in size). The gist of the method:
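Cytotoxicity counter screen in wild-type CHO-K1 cells: a 3 hr compound treatment at 37C across 15 concentrations, followed by CellTiter-Glo luminescence to gauge viable cells.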

The nature of test [15]: qHTS assay to identify small molecule antagonists of the estrogen related receptor (ERR) signaling pathway from Tox21 library (AID 1224848). Also: nearly all actives have a fitted effect of over 50% in size. Also: potency is read from the fitted curve at half-maximal effect. The procedure, abridged: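 Compounds dissolved in DMSO are pin-transferred onto ERR reporter cells (2,000 per well) that have settled for 6 h at 37 C. Plates then incubate 18 h at 37 C before ONE-Glo luciferase reagent and a luminescence read 30 min later.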

A short description of test [16]: qHTS assay to identify small molecule agonists of the estrogen related receptor (ERR) signaling pathway from Tox21 library (AID 1224849; calls by dose curve; also: nearly all actives have a fitted effect of over 15% in size). Particulars: ERR reporter cell line, ONE-Glo luciferase, 18 h. The gist of the method: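 Luminescence readout (ONE-Glo, 30 min RT) after 18 h compound exposure at 37 C of NTP-supplied ERR reporter cells; cells were plated 6 h before compound addition by pin tool.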

The nature of test [17]: qHTS RealTime-Glo MT Cell Viability Assay in HepG2 cells - 24 hour (AID 1224867). Also: nearly all actives have a fitted effect of over 50% in size. The procedure, abridged:
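HepG2 suspension premixed with RealTime-Glo reagents is plated at 600 cells per well and left 5 h at 37 C/5% CO2. Compounds in DMSO then go in, and bioluminescence reflecting viable cell number is recorded over 40 h.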

Test [18] can be described thus: qHTS RealTime-Glo MT Cell Viability Assay in HEK293 cells - 32 hour (AID 1224868). The procedure, abridged: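 Reads taken at 0, 8, 16, 24, 32 and 40 h from the same wells. HEK293 cells (600/well) carried RealTime-Glo reagents from seeding, with compound added after a 5 h settle at 37 C.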
Test [19] is described as follows: A CellTox Green Cytotoxicity Assay to monitor cytotoxicity in HEK293 cells - 0 hour (AID 1224869). Also: nearly all actives have a fitted effect of over 50% in size. The procedure, abridged:
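Read-out: fluorescence of a cell-impermeant cyanine dye staining DNA of dead cells, proportional to cytotoxicity. HEK293, 600 cells/well with reagent, compound (23 nL DMSO) added after 5 h; reads at 0, 8, 16, 24, 32, 40 h.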

Test [20] can be described thus: qHTS RealTime-Glo MT Cell Viability Assay in HepG2 cells - 40 hour (AID 1224870). Also: nearly all actives have a fitted effect of over 50% in size. The gist of the method: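 HepG2 cells (600/well) mixed with RealTime-Glo MT reagent, settled 5 h at 37 C/5% CO2 before compound addition. Nonlytic NanoLuc luminescence from viable-cell prosubstrate reduction read repeatedly during 40 h treatment at 37 C.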
% is scaled to controls: 0 for no effect and ±100 for the full control effect.

Chain of Luciferin 4-monooxygenase (Photinus pyralis) (P08659 whole entry, looked up): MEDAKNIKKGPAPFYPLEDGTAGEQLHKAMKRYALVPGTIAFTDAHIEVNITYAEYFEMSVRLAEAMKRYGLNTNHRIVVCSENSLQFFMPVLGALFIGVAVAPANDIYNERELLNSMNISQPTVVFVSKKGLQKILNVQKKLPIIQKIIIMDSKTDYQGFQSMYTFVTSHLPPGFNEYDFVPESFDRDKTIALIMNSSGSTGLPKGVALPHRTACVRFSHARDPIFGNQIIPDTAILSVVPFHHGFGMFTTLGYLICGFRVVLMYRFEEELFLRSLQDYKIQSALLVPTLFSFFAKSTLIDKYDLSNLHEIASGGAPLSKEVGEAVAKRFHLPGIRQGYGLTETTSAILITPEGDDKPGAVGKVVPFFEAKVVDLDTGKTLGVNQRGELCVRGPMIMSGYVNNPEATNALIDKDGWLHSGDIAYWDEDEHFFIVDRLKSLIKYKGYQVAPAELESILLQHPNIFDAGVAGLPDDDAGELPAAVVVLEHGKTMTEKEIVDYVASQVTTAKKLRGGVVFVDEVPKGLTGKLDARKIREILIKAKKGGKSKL

For the molecule `CCCCCCC(=O)O`, the Potency result in test [1], in test [2], in test [3], in [4], in test [5] and in test [6] was “inactive” in each case. In addition, the Potency result in [7], in test [8], in test [9], in test [10], in test [11] and in [12] was “inactive” throughout. Moreover, the Potency entry in [14], in [15], in [17], in [18], in test [19] and in [20] was “inactive” each time. The result in test [13] was inactive. The activity change, positive = activation in test [16] (at 92.4 µM (top of the series)) is 5.44% and -1.64%.

As for `C1CCCNCC1`, the Potency entry in [1], in test [2], in test [3], in test [4], in test [5] and in test [6] was “inactive” in each case. For the same molecule, the Potency result in [7], in [8], in [9], in test [10], in test [11] and in test [12] was “inactive” throughout. Further, the Potency result in test [14], in test [15], in test [17], in [18], in test [19] and in test [20] was “inactive” throughout. Moreover, in test [13], the call was inactive. In [16] (at 92.4 µM (top of the series)), the activity change, positive = activation is 1.64% and -2.2%.

For `Nc1nc(N)c2nc(-c3ccccc3)c(N)nc2n1`, the Potency entry in [1], in test [3], in [4], in test [5], in [6] and in test [7] was “inactive” in each case. The Potency result in test [8], in test [9], in [10], in test [11], in test [14] and in [17] was “inactive” each time. Moreover, the Potency result in [18], in test [19] and in test [20] was “inactive” throughout. Also, the Potency is 40.4 µM (active) and 39.9 µM (active) in [2]; 24.6 µM (active) and 21.7 µM (active) in test [15]. For the same molecule, the activity change, positive = activation in test [16] (at 42.5 µM (top of the series)) was -33.8%; in [16] (at 92.4 µM (top of the series)), -44.9% and -45.9%.

As for `COC(=O)/C=C\C(=O)OC`, the Potency result in [1], in test [2], in [3], in test [4], in [5] and in test [6] was “inactive” each time. Moreover, the Potency entry in test [7], in test [8], in test [9], in [10], in [11] and in test [12] was “inactive” in each case. Further, the Potency entry in [14], in [15], in test [17], in test [18], in [19] and in test [20] was “inactive” in each case. Further, the call in test [13] was inactive. In addition, the activity change, positive = activation was 7.01% in [16] (at 42.5 µM (top of the series)) and 2.62% in [16] (at 92.4 µM (top of the series)).

For the molecule `CN=C(NC#N)NCCSCc1nc[nH]c1C`, the Potency result in [1], in test [2], in test [3], in test [4], in [5] and in test [6] was “inactive” each time. For the same molecule, the Potency entry in test [7], in test [8], in test [9], in test [10], in test [11] and in [12] was “inactive” each time. Moreover, the Potency entry in [14], in test [15], in test [17], in test [18], in [19] and in test [20] was “inactive” each time. Moreover, the molecule was called inactive in test [13]. Moreover, the activity change, positive = activation in test [16] (at 92.4 µM (top of the series)) was 2.07%.

With `NC(=O)NC(N)=O`, the Potency entry in test [1], in [2], in test [3], in test [4], in test [5] and in test [6] was “inactive” each time. For the same molecule, the Potency result in test [7], in [10], in test [11], in test [12], in test [14] and in [17] was “inactive” each time. The Potency entry in test [18], in test [19] and in [20] was “inactive” in each case. In addition, the call in test [13] was inactive.

On to `COCN(COC)c1nc(N(COC)COC)nc(N(COC)COC)n1`, for which the Potency entry in test [1], in [2], in [3], in test [4], in test [5] and in [6] was “inactive” throughout. Besides, the Potency result in [7], in test [8], in test [9], in test [10], in [11] and in test [12] was “inactive” throughout. Further, the Potency entry in test [14], in [15], in test [17], in test [18], in [19] and in test [20] was “inactive” in each case. Also, the molecule was classed as inactive in [13]. Further, in test [16] (at 92.4 µM (top of the series)), the activity change, positive = activation was -2.4% and 4.33%.
